PubChem BioAssay (EPA / NIEHS)
Inconclusive results are not listed. The source made the active and inactive calls. The calls were made as follows, unless noted: active = hit-call score of the fitted dose curve at least 0.9, where 1 is the maximum; inactive = score below 0.9.

Legend:
[1] = ACEA_ER_80hr: ACEA Biosciences xCELLigence Real-Time Cell Analysis on Estrogen Receptor Agonism for Proliferation (AID 2282667; active = hit-call score of the fitted dose curve at least 0.9, where 1 is the maximum); conditions: T47D proliferation, impedance (xCELLigence), 80 h
How it was run: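 Estrogen-driven proliferation is captured as electrode impedance in T47D cells 80 h after compound addition. Test articles ran at 8 concentrations, 1:4 dilutions from 100 uM final, in two replicate plates.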

[2] = ATG_CRE_CIS: Attagene CIS-FACTORIAL HepG2 Assay for human cAMP Responsive Element (CRE) binding protein 3 (AID 2282926); conditions: HepG2 CRE cis-reporter, Attagene multiplexed mRNA; actives raise or lower the signal
How it was run: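 Transfected HepG2 were treated for 24 hours, then RNA was extracted and reporter cDNA amplified with sequence-specific primers. Labelled fragments were separated by capillary electrophoresis, and the CRE signal was fitted bidirectionally with DMSO as baseline.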

[3] = target: CCAAT/enhancer-binding protein beta (Homo sapiens) (UniProt P17676); assay: ATG_C_EBP_CIS: Attagene CIS-FACTORIAL HepG2 Assay for human CCAAT/Enhancer Binding Protein (C/EBP) beta (AID 2282927); conditions: HepG2 Attagene cis-factorial transcription factor reporter; actives raise or lower the signal
How it was run: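 Endogenous C/EBPb-driven reporter transcripts measured in transfected human HepG2 cells at 24 h via RT-PCR and capillary electrophoresis of labelled fragments. Activity fitted in both directions relative to DMSO baseline.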

[4] = ATG_CMV_CIS: Attagene CIS-FACTORIAL HepG2 Assay for human CMV (Internal Marker) (AID 2282928); conditions: HepG2 CMV promoter reporter, transcription factor profiling; actives raise or lower the signal;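 also: endpoint acts as a background internal control marker rather than a target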
How it was run: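 Cell system: HepG2, transiently transfected multiple reporter units under cis promoters. Exposure: 24 h. Detection: RT-PCR, FAM labeling, HpaI digestion, capillary electrophoresis. Analysis: bidirectional, DMSO baseline.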

[5] = ATG_DR4_LXR_CIS: Attagene CIS-FACTORIAL HepG2 Assay for human Liver X Receptor (LXR), DR4 submotif (AID 2282929); conditions: HepG2 Attagene DR4 cis-reporter, mRNA transcription; actives raise or lower the signal
How it was run: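 The endpoint is DR4-element-driven reporter transcripts after 24 h chemical exposure of transfected HepG2 cells. These were measured via RT-PCR and capillary electrophoresis, and gain or loss of signal was fitted relative to DMSO controls.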

[6] = target: Aryl hydrocarbon receptor (Homo sapiens) (UniProt P35869); assay: ATG_Ahr_CIS: Attagene CIS-FACTORIAL HepG2 Assay for human Aryl Hydrocarbon Receptor (Ahr) (AID 2282930); conditions: HepG2 AhR cis-factorial reporter transcription; actives raise or lower the signal
How it was run: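 Reporter mRNA levels, quantified by RT-PCR and fluorescent capillary electrophoresis, reflect endogenous AhR transcriptional activity in HepG2 cells carrying transfected cis-promoter reporter constructs. Readout at 24 h post-dose; gain or loss fitted against DMSO baseline.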

[7] = ATG_AP_1_CIS: Attagene CIS-FACTORIAL HepG2 Assay for human Activator Protein 1 (AP-1) (AID 2282931); conditions: HepG2 Attagene cis-factorial AP-1 reporter mRNA; actives raise or lower the signal
How it was run: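 Readout is reporter transcript level from endogenous transcription factor activity, quantified by RT-PCR with fluorescent primer extension and capillary electrophoresis. Transiently transfected HepG2 cells, 24 h exposure. Curves fitted both directions versus DMSO.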

[8] = ATG_AP_2_CIS: Attagene CIS-FACTORIAL HepG2 Assay for human Activator Protein 2 (AP-2) (AID 2282932); conditions: HepG2 AP-2 cis-reporter, Attagene transcription factor profiling; actives raise or lower the signal
How it was run: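 HepG2, transient MRTU transfection, cis-regulated reporters; 24 h compound exposure; RNA isolated, RT-PCR, 6-FAM labelling, HpaI digest, CE fluorescence. DMSO = negative control/baseline, bidirectional fit.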

[9] = ATG_BRE_CIS: Attagene CIS-FACTORIAL HepG2 Assay for human Bone Morphogenetic Protein (BMP) Response Element (BRE) (AID 2282933); conditions: HepG2 BMP response element reporter, Attagene transcription factor profiling; actives raise or lower the signal
How it was run: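 HepG2 cells transiently transfected with CIS reporter units (endogenous TF activity, BMP response element), dosed 24 h. Reporter mRNA quantified by RT-PCR, fluorescent labelling and capillary electrophoresis; bidirectional fit vs DMSO baseline.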

[10] = target: Retinoic acid receptor alpha (Homo sapiens) (UniProt P10276); assay: ATG_DR5_RAR_CIS: Attagene CIS-FACTORIAL HepG2 Assay for human Retinoic Acid Receptor Alpha (RARE), DR5 submotif (AID 2282934); conditions: HepG2 Attagene cis-factorial RARE DR5 reporter, mRNA; actives raise or lower the signal
How it was run: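 Reporter transcripts from a DR5-regulated unit, measured via RT-PCR plus capillary electrophoresis, reflect endogenous RAR activity in transiently transfected human HepG2 liver cells. Exposure lasted 24 h; gain or loss of signal scored against DMSO.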

[11] = ATG_E_Box_CIS: Attagene CIS-FACTORIAL HepG2 Assay for human Enhancer Box (E-box) (AID 2282936); conditions: HepG2 E-box cis-reporter transcription, actives raise or lower the signal
How it was run: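 Cells: HepG2 (human liver), transient MRTU transfection. Exposure 24 h. RNA → oligo(dT) RT → PCR → 6-FAM label → HpaI → CE. Activity fitted both directions relative to DMSO.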

[12] = ATG_EGR_CIS: Attagene CIS-FACTORIAL HepG2 Assay for human Early Growth Response 1 (EGR1) (AID 2282938); conditions: HepG2 Attagene CIS-FACTORIAL EGR reporter mRNA; actives raise or lower the signal
How it was run: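 After 24 h compound exposure, RNA from reporter-transfected HepG2 cells was reverse-transcribed, PCR-amplified, fluorescently labelled and resolved by capillary electrophoresis. EGR1 reporter transcript changes, up or down, were fitted against DMSO, reflecting endogenous transcription-factor activity.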

[13] = ATG_M_19_CIS: Attagene CIS-FACTORIAL HepG2 Assay for M19 Transcription Factor (Internal Marker) (AID 2282939); conditions: HepG2 Attagene CIS-FACTORIAL M19 internal marker reporter; actives raise or lower the signal
How it was run: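 HepG2 cells transiently transfected with cis-regulated multiplexed reporter units, dosed 24 h. Reporter mRNA quantified by RT-PCR and capillary electrophoresis; internal background marker fitted bidirectionally versus DMSO.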

[14] = ATG_ERE_CIS: Attagene CIS-FACTORIAL HepG2 Assay for Estrogen Response Element (ERE) (AID 2282940); conditions: HepG2 ERE cis-reporter, Attagene RNA transcript; actives raise or lower the signal
How it was run: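 HepG2 cells transiently transfected with multiplexed cis-element reporter units, measuring endogenous transcription factor activity; ERE reporter mRNA quantified after 24 h exposure by RT-PCR, fluorescent labelling, HpaI digestion and capillary electrophoresis. Bidirectional change versus DMSO.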

[15] = ATG_Ets_CIS: Attagene CIS-FACTORIAL HepG2 Assay for human Erythroblast Transformation Specific (ETS) (AID 2282941); conditions: HepG2 ETS cis-reporter transcription, actives raise or lower the signal
How it was run: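 After transient cis-reporter transfection, HepG2 cells receive test chemical for 24 h. Reporter mRNA levels, measured by RT-PCR and capillary electrophoresis fluorescence, are analysed bidirectionally relative to the DMSO baseline.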

[16] = target: Hepatocyte nuclear factor 3-beta (Homo sapiens) (UniProt Q9Y261); assay: ATG_FoxA2_CIS: Attagene CIS-FACTORIAL HepG2 Assay for human Forkhead box A2 (FOXA2) (AID 2282942); conditions: HepG2 cis-reporter transcription factor activity, 24 h; actives raise or lower the signal
How it was run: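 Endogenous transcription factor activity is captured via cis-element-driven reporter transcripts in transfected HepG2. Total RNA taken at 24 h post-dosing; labelled RT-PCR products resolved by capillary electrophoresis. Gain or loss fitted versus DMSO.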

[17] = ATG_FoxO_CIS: Attagene CIS-FACTORIAL HepG2 Assay for human Forkhead box O (FoxO) (AID 2282943); conditions: HepG2 Attagene cis-reporter, FoxO element, mRNA; actives raise or lower the signal
How it was run: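 Endogenous transcription factor activity read from multiplexed cis-promoter reporter transcripts in transiently transfected HepG2, 24 h after dosing. Reporter RNA measured via RT-PCR plus capillary electrophoresis of FAM-labeled products; gain or loss relative to DMSO.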

[18] = ATG_GATA_CIS: Attagene CIS-FACTORIAL HepG2 Assay for human GATA Binding Protein (AID 2282944); conditions: HepG2 GATA cis-element reporter, Attagene multiplex mRNA; actives raise or lower the signal
How it was run: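 HepG2 cells transiently transfected with multiplexed cis-element reporter units measure endogenous GATA activity; after 24 h compound exposure, reporter mRNA quantified by RT-PCR and capillary electrophoresis. Changes fitted in both directions vs DMSO.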

[19] = ATG_M_61_CIS: Attagene CIS-FACTORIAL HepG2 Assay for M61 Transcription Factor (Internal Marker) (AID 2282937); conditions: HepG2 Attagene CIS-FACTORIAL M61 internal marker reporter; actives raise or lower the signal
How it was run: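 Readout is reporter mRNA by RT-PCR, fluorescent primer extension and capillary electrophoresis, with gain or loss fitted relative to DMSO. Transfected HepG2 cells carrying endogenous-TF-driven cis reporters were exposed to chemicals for 24 hours.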

[20] = target: Transcription factor E2F1 (Homo sapiens) (UniProt Q01094); assay: ATG_E2F_CIS: Attagene CIS-FACTORIAL HepG2 Assay for human E2F Transcription Factor 1 (AID 2282935); conditions: HepG2 Attagene cis-reporter, E2F reporter RNA transcripts; actives raise or lower the signal
How it was run: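 Cis-element reporter mRNA induction in transiently transfected HepG2, 24 h exposure. Activity fitted in both directions relative to DMSO negative control.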

Measured: AC50

CCAAT/enhancer-binding protein beta (Homo sapiens), sequence (P17676 whole entry, looked up, the tested form may be a part): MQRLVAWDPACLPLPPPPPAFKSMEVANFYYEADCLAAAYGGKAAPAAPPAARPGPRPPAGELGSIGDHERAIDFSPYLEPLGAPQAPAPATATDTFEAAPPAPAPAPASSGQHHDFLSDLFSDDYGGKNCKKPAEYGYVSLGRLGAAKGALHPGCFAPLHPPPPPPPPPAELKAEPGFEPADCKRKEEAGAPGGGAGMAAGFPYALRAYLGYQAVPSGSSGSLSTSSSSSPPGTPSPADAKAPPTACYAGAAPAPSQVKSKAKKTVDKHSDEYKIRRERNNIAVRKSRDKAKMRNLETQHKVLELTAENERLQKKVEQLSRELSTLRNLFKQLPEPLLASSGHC
Retinoic acid receptor alpha (Homo sapiens), sequence (P10276 whole entry, looked up): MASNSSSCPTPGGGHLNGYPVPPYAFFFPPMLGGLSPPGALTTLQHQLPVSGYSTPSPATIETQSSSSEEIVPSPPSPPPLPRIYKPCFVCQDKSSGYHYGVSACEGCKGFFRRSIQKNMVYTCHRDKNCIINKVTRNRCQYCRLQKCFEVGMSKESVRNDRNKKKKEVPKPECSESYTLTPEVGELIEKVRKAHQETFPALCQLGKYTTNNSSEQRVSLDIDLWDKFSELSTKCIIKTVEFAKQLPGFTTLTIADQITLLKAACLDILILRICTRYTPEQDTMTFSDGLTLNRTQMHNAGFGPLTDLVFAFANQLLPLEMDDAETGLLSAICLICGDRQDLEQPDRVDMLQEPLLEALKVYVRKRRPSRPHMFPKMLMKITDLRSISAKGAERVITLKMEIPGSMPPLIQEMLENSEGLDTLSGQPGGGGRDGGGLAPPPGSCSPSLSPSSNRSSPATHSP
Transcription factor E2F1 (Homo sapiens), sequence (Q01094 whole entry, looked up): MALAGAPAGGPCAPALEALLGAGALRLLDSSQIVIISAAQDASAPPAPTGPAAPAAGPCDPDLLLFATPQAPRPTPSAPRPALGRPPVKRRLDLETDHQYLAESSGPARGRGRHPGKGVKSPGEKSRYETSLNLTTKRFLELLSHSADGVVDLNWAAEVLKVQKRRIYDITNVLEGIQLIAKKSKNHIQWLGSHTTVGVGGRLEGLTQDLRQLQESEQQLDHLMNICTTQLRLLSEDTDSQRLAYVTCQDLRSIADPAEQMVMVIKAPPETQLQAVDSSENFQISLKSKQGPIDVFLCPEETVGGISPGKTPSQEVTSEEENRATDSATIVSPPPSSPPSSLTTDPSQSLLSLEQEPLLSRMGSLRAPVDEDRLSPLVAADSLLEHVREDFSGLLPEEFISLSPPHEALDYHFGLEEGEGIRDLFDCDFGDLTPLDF
Hepatocyte nuclear factor 3-beta (Homo sapiens), sequence (Q9Y261 whole entry, looked up): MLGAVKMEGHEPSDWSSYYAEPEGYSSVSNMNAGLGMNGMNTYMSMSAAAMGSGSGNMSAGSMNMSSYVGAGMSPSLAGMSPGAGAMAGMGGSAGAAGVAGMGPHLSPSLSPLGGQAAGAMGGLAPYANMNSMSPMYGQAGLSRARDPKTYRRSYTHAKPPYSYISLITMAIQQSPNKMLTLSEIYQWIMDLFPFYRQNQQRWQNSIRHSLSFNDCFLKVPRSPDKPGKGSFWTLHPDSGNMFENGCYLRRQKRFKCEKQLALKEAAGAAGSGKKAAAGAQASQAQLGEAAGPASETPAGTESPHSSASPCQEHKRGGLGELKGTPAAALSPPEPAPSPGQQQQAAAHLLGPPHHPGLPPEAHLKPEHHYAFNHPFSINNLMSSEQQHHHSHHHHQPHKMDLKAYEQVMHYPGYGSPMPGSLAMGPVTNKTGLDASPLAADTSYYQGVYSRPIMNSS
Aryl hydrocarbon receptor (Homo sapiens), sequence (P35869 whole entry, looked up): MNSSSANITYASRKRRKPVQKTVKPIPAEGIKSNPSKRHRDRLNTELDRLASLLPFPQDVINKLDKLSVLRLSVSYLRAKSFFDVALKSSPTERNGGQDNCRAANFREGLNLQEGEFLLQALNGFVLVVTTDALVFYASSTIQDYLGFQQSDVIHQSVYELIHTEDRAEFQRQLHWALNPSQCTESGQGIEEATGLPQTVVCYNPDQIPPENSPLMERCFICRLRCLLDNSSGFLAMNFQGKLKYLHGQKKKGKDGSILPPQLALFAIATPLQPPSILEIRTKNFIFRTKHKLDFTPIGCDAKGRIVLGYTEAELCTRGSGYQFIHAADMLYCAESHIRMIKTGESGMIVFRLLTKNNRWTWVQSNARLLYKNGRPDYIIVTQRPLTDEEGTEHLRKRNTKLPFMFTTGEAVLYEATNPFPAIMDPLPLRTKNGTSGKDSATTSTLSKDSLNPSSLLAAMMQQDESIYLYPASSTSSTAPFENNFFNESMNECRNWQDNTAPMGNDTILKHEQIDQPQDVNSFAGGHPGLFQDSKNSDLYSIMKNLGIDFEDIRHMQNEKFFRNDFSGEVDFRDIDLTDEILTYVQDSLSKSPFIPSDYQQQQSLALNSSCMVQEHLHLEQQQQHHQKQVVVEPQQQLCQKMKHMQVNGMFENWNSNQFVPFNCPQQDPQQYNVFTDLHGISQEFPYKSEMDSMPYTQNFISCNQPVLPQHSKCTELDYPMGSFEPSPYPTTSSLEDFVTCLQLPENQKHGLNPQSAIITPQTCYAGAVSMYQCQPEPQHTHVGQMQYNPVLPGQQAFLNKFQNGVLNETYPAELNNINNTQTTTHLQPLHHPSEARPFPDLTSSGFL

CC1(C)CCC[C@]2(C)[C@H]3CC(=O)O[C@]3(C)CC[C@@H]12
not listed: [19] | [20]
inactive: all other assays above

C=CC(=O)OCCCCCCOC(=O)C=C
active: [1] 10.5 µM | [4] 56.6 µM | [5] 49.7 µM | [9] 24.5 µM | [11] 100 µM | [12] 66.6 µM
not listed: [18] | [20]
inactive: all other assays above

CC(C)c1ccc(O)c(C(C)C)c1
active: [14] 41.2 µM
not listed: [10] | [15]
inactive: all other assays above

COc1cc(C)ccc1O
not listed: [20]
inactive: all other assays above

Cc1ccccc1CCO
not listed: [20]
inactive: all other assays above

CCCCCCOC(=O)CCCCC(=O)OCCCCCC
active: [14] 27.5 µM
not listed: [10]
inactive: all other assays above

CC(C)[N+](C)(CCOC(=O)C1c2ccccc2Oc2ccccc21)C(C)C
not listed: [10]
inactive: all other assays above
